Measured values: PubChem BioAssay AID1259240 (Keith Lab, Institute of Cancer Science, University of …, 2017)
Calls of active or inactive are those of the source. Cut-off read from the data, not from the text of the source: active = fold change mostly below about -2 (no sharp cut-off); inactive = mostly above about -1.8.

Assay: modulation of TERT promoter-driven luciferase – cell-based, luciferase reporter, human, primary screen (AID 1259240)
Details: A2780 TERT promoter luciferase reporter, 16 h; at 20 µM, fold versus average of vehicle-only wells
For `COc1ccc(-c2nc(CSc3nc4ccncc4[nH]3)c(C)o2)cc1`, the fold change was -1.53 (inactive). With `CCOC(=O)Cn1c(=O)oc2cc(S(=O)(=O)NC3CCCC(C)C3C)ccc21` (centres undefined) the fold change was 1.21 (inactive). In the case of `NC(=O)C1CCN(C(=O)N2c3ccccc3Sc3ccccc32)CC1`, the fold change is reported as -2.9 (active). For `O=C(NCCN1CCCCCC1)C1CCC(CNS(=O)(=O)c2cccc3nsnc23)CC1` (centres undefined), the fold change was -1.56 (inactive). In the case of `CCC1(C)Cc2ccccc2-c2nc(NCCO)n(-c3ccccc3)c(=O)c21` (centres undefined), the fold change is reported as -1.48 (inactive). In the case of `Cc1noc(C(=O)Nc2cccnc2Cl)c1Cl`, the fold change is reported as 1.48 (inactive). In the case of `Cc1nc2cc(-c3ccccc3)nn2c(C)c1CCC(=O)NC(C)CCc1ccco1` (centres undefined), the fold change is reported as -2.05 (active). With `CCOc1ccc2nc(NC(=O)CN(C)S(=O)(=O)c3cnc[nH]3)sc2c1` the fold change was 1.35 (inactive). For `Cn1c(SCC(=O)NCc2ccco2)nnc1-c1c[nH]c2ccccc12`, the outcome was “inactive”. In the case of `COc1ccc(N2CCN(c3ccc4nnc(C)n4n3)CC2)cc1`, the fold change is reported as -1.14 (inactive). In the case of `Cc1ccc2c(c1)c(-c1ccccc1)nc1nncn12`, the fold change is reported as 1.67 (inactive). In the case of `c1nc(N2CCOCC2)c2sc3nc(N4CCOCC4)c4c(c3c2n1)CCCC4`, the fold change is reported as -1.09 (inactive). With `CCCCN(CC)CCNS(=O)(=O)c1cccc2cccnc12` the fold change was -1.21 (inactive). With `Cc1ccc(C)c(N2CCN(C(=O)CCCc3nnc4n5nc(C)nc5c5ccccc5n34)CC2)c1` the fold change was -1.04 (inactive). With `O=C(Nc1ccc(F)c(F)c1)C1CCCN1S(=O)(=O)c1cccc2nsnc12` (centres undefined) the fold change was -1.3 (inactive). For `CCOC(=O)N1CCC(Nc2c(N3CC(C)CC(C)C3)c(=O)c2=O)CC1` (centres undefined), the fold change was 1.09 (inactive). In the case of `Cc1nc2c(-c3ccc(F)cc3)c(C)nn2c(C)c1CCC(=O)NCc1ccc2c(c1)OCO2`, the fold change is reported as 1.02 (inactive). For `CCOC(=O)C1=C(CS(=O)(=O)c2ccc(C)c(C)c2)NC(=O)NC1c1ccc(O)c(OC)c1` (centres undefined), the fold change was 1.22 (inactive). In the case of `Cc1cccc(-c2nc3s/c(=C\c4ccc(F)cc4)c(=O)n3n2)c1`, the fold change is reported as -1.54 (inactive). For `CCOC(=O)C1=C(CS(=O)(=O)c2ccc(Cl)cc2)NC(=O)NC1c1ccc(OCC)cc1` (centres undefined), the fold change was 1.7 (inactive). With `CCOC(=O)N1CCN(c2c(N(CC)CCN(C)C)c(=O)c2=O)CC1` the fold change was -1.33 (inactive). For `N=C1C(c2nc3ccccc3c(=O)[nH]2)=C(O)CN1c1ccc(Cl)c(Cl)c1`, the outcome was “active”. In the case of `COc1cc(Cl)cc(OC)c1NC(=O)Nc1ccc2snnc2c1`, the fold change is reported as -1.47 (inactive). In the case of `CCOC(=O)C(C)Sc1nnc(-c2c[nH]c3ccccc23)n1CC` (centres undefined), the outcome is reported as “inactive”. In the case of `CCOC(=O)CNc1c(N(C)C2CCCCC2)c(=O)c1=O`, the fold change is reported as -1.1 (inactive). With `CN(C)C(=O)Nc1ccc2snnc2c1` the fold change was 1.12 (inactive). With `CC(CC(=O)Nc1nccs1)CC1=NS(=O)(=O)c2ccccc2N1` (centres undefined) the fold change was -1.22 (inactive). In the case of `Cn1c(=O)c2c(SCC(=O)Nc3ccc4c(c3)OCO4)nc(-c3ccco3)nc2n(C)c1=O`, the fold change is reported as 1.03 (inactive). For `O=C(CCSCCc1ccccn1)Nc1nccs1`, the fold change was 1.07 (inactive). For `CCOC(=O)C1CCN(c2c(NCCCN3CCCCCC3)c(=O)c2=O)CC1`, the fold change was -1.3 (inactive). For `Cc1cc2[nH]c(=O)c(CCO)c(C)n2n1`, the outcome was “inactive”. With `COc1cc2c(=O)c(S(=O)(=O)c3ccccc3)cn(Cc3ccccc3Cl)c2cc1OC` the fold change was -1.09 (inactive). For `CCn1c(SCC(=O)N2CCCc3ccccc32)nnc1-c1c[nH]c2ccccc12`, the outcome was “inactive”. For `Cc1sc2nc3ccc(N4CCCC4)nn3c(=O)c2c1C`, the fold change was -1.02 (inactive). With `CCN(CC)S(=O)(=O)c1ccc2c(c1)N(CC(=O)NC1CC1)C(=O)CO2` the fold change was -1.73 (inactive). With `COC(=O)c1sc2ccccc2c1N` the fold change was 1.26 (inactive). With `CCOC(=O)N1CCN(c2c(NC3CCCCCC3)c(=O)c2=O)CC1` the fold change was -1.07 (inactive). With `c1ccn2c(SCc3ccc4c(c3)OCCO4)nnc2c1` the fold change was 1.6 (inactive). With `Cc1cc(=O)[nH]c(SCC(=O)c2c[nH]c3ccccc23)n1` the outcome was “inactive”.
